According to PubChem BioAssay (NCI):
About 79,000 compounds went through this panel and 15% of them were active in at least one assay; those are over-represented in the sample as a whole. The source made the active and inactive calls. No stated cut-off is given here; in the data, active means growth inhibition above about 70%; inactive means the rest.

Legend:
[1] = NCI Yeast Anticancer Drug Screen. Data for the rad50 strain (AID 155);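 further: 0% = growth of vehicle-only cultures of the same strain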; settings: S. cerevisiae rad50 strain growth inhibition, active compounds read high
Method in brief: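 Vehicle-treated cultures provide the reference for the growth inhibition reported for compound-exposed, repair-deficient yeast.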

[2] = NCI Yeast Anticancer Drug Screen. Data for the mec2-1 strain (AID 157); settings: S. cerevisiae mec2-1 strain, active compounds read high
Method in brief: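 Growth inhibition is read against vehicle-treated controls after compound exposure of the mec2-1 yeast strain, which is defective in DNA damage repair or cell cycle control.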

[3] = NCI Yeast Anticancer Drug Screen. Data for the sgs1 mgt1 strain (AID 161);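 further: 0% = growth of cultures given vehicle only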; settings: S. cerevisiae sgs1 mgt1 strain, active compounds read high
Method in brief: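 Percent growth inhibition was derived by comparing compound-exposed mutant yeast with vehicle-exposed cultures. The strain carries alterations in DNA damage repair.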

[4] = NCI Yeast Anticancer Drug Screen. Data for the cln2 rad14 strain (AID 165);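 further: 0% = growth equal to vehicle treated cultures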; settings: S. cerevisiae cln2 rad14 strain, active compounds read high
Method in brief: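 Growth inhibition, relative to vehicle-treated controls, is the read-out. The test organism is a yeast strain with defined genetic alterations, cln2 rad14.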

[5] = NCI Yeast Anticancer Drug Screen. Data for the bub3 strain (AID 167); settings: S. cerevisiae bub3 mutant strain, active compounds read high
Method in brief: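 Mutant yeast screening strain plus compound; vehicle-treated cultures serve as the 0% inhibition reference.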

[6] = NCI Yeast Anticancer Drug Screen. Data for the mlh1 rad18 strain (AID 175); settings: S. cerevisiae mlh1 rad18 strain growth inhibition, active compounds read high
Method in brief: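 Cells of a genetically altered yeast strain, deficient in DNA damage repair, were treated with compound. Their growth was then compared with that of vehicle-treated cultures to give inhibition.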

[7] = at 5.0 µM (retest, dose inferred, filed as 0.5)
[8] = at 50.0 µM (retest, dose inferred, filed as 5.0)

Measured: growth inhibition

O=[N+]([O-])c1ccc(Br)c([N+](=O)[O-])c1
active: [1]; [7] 83% | [1]; [8] 98% | [1]; at 50.0 µM 99% | [2]; [8] 99% | [2]; at 50.0 µM 99.4% | [3]; [8] 98% | [3]; at 50.0 µM 99.2% | [4]; [8] 98% | [4]; at 50.0 µM 98.3% | [5]; [8] 98% | [5]; at 50.0 µM 98.9% | [6]; [8] 98% | [6]; at 50.0 µM 99.2%
inactive: [2]; [7] 7% | [3]; [7] 8% | [4]; [7] -6% | [5]; [7] -15% | [6]; [7] 17%

O=[N+]([O-])O.[In]
inactive: [1]; [7] 9% | [1]; [8] 49% | [1]; at 50.0 µM 11.6% | [2]; [7] 17% | [2]; [8] 53% | [2]; at 50.0 µM 44.2% | [3]; [7] 6% | [3]; [8] 43% | [3]; at 50.0 µM 50.3% | [4]; [7] 3% | [4]; [8] 22% | [4]; at 50.0 µM -24.1% | [5]; [7] 11% | [5]; [8] 58% | [5]; at 50.0 µM -1.85% | [6]; [7] 13% | [6]; [8] 55% | [6]; at 50.0 µM 65.3%

[N-]=[N+]=Nc1c([N+](=O)[O-])c(=O)n2c3c(cccc13)CCC2
inactive: [1]; [7] 46% | [2]; [7] 26% | [3]; [7] 28% | [4]; [7] 18% | [5]; [7] 37% | [6]; [7] 40%
active: [1]; [8] 98% | [1]; at 50.0 µM 85.5% | [2]; [8] 99% | [2]; at 50.0 µM 88.8% | [3]; [8] 99% | [3]; at 50.0 µM 92.8% | [4]; [8] 84% | [4]; at 50.0 µM 90.6% | [5]; [8] 99% | [5]; at 50.0 µM 90.5% | [6]; [8] 98% | [6]; at 50.0 µM 90.2%

O=S(=O)(CCBr)CCBr
inactive: [1]; [7] 51% | [1]; [8] 68% | [2]; [7] 43% | [2]; [8] 56% | [3]; [7] 66% | [4]; at 50.0 µM 41.9% | [6]; [7] 33% | [6]; [8] 57%
active: [1]; at 50.0 µM 88.3% | [2]; at 50.0 µM 84.2% | [3]; [8] 89% | [3]; at 50.0 µM 88.4% | [4]; [7] 92% | [4]; [8] 93% | [5]; [7] 80% | [5]; [8] 94% | [5]; at 50.0 µM 83.2% | [6]; at 50.0 µM 85.2%

Cc1c(=O)n(O)c2ccccc2[n+]1[O-]
inactive: [1]; [7] 4% | [1]; [8] 21% | [1]; at 50.0 µM 4.05% | [2]; [7] 4% | [2]; [8] 31% | [2]; at 50.0 µM 0.75% | [3]; [7] 4% | [3]; [8] 24% | [3]; at 50.0 µM 7.3% | [4]; [7] 4% | [4]; [8] 14% | [4]; at 50.0 µM 32.5% | [5]; [7] 1% | [5]; [8] 16% | [5]; at 50.0 µM 12.6% | [6]; [7] 5% | [6]; [8] 51% | [6]; at 50.0 µM 16.5%

CN1CCN(c2ccc3nc(-c4ccc5nc(CCCc6ccc(N(CCCl)CCCl)cc6)[nH]c5c4)[nH]c3c2)CC1
active: [1]; [7] 98% | [1]; [8] 98% | [1]; at 50.0 µM 90.5% | [2]; [7] 99% | [2]; [8] 99% | [2]; at 50.0 µM 90.8% | [3]; [7] 100% | [3]; [8] 99% | [3]; at 50.0 µM 92.2% | [4]; [7] 97% | [4]; [8] 99% | [4]; at 50.0 µM 91% | [5]; [7] 99% | [5]; [8] 99% | [5]; at 50.0 µM 91.7% | [6]; [7] 98% | [6]; [8] 98% | [6]; at 50.0 µM 89.5%

COC1OC(CO)C(O)C(O)[CH]1[Hg][Cl] (configuration not stated)
active: [1]; [7] 99% | [1]; [8] 99% | [1]; at 50.0 µM 99% | [2]; [7] 99% | [2]; [8] 99% | [2]; at 50.0 µM 99% | [3]; [7] 100% | [3]; [8] 100% | [3]; at 50.0 µM 99% | [4]; [7] 99% | [4]; [8] 99% | [4]; at 50.0 µM 99.2% | [5]; [7] 99% | [5]; [8] 99% | [5]; at 50.0 µM 98.8% | [6]; [7] 99% | [6]; [8] 99% | [6]; at 50.0 µM 98.8%

CC1CC[N-]C(C)C1.CN(C)C=O.[Cl][Pt][Cl] (configuration not stated)
active: [1]; [8] 100% | [1]; at 50.0 µM 80.7% | [2]; [8] 100% | [2]; at 50.0 µM 92.2% | [3]; [8] 100% | [3]; at 50.0 µM 89.8% | [4]; [8] 100% | [5]; [7] 73% | [5]; [8] 100% | [5]; at 50.0 µM 89.4% | [6]; [8] 99% | [6]; at 50.0 µM 89.8%
inactive: [1]; [7] 33% | [2]; [7] 42% | [3]; [7] 66% | [4]; [7] 61% | [4]; at 50.0 µM 49% | [6]; [7] 25%

COC1=C(Cl)C(=O)c2ccccc2C1=O
inactive: [1]; [7] 8% | [2]; [7] 15% | [3]; [7] 6% | [4]; [7] -2% | [5]; [7] 30% | [6]; [7] 7%
active: [1]; [8] 98% | [1]; at 50.0 µM 99.2% | [2]; [8] 99% | [2]; at 50.0 µM 99.5% | [3]; [8] 99% | [3]; at 50.0 µM 99.6% | [4]; [8] 98% | [4]; at 50.0 µM 99.1% | [5]; [8] 98% | [5]; at 50.0 µM 99.2% | [6]; [8] 99% | [6]; at 50.0 µM 99.4%
